The results in this text go back to PMC5540273 (PLoS ONE, 2017).

Molecules are shown by their SMILES.
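Further: KINOMEscan kinase panel screen.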

The test system of the test is T1, RSK3(Kin.Dom.2-C-terminal).
T1 construct: gene RPS6KA2
The settings on record: concentration: 1 μM, replicates: in singlicate; n = 1.
Turning to `Cc1cccc(Nc2nc(N[C@H]3CCNC3)ncc2C(N)=O)c1.Cl` [GSK2197149], the “%Inh” value is on record as 4%.

As to `O=C(Nc1ccccc1F)NC1CCN(c2ccnc(Nc3ccc(F)cc3)n2)CC1` [GSK1379800], the “%Inh” value worked out at 0%.

In the case of `CN(C)S(=O)(=O)c1cc(-c2ccc3nccc(-c4cccc(S(N)(=O)=O)c4)c3c2)cnc1N` [GSK1669921], the “%Inh” value was found to be 28%.

Take `COc1ccc(CNC(=O)NC2CCN(c3ccnc(Nc4ccc(F)cc4)n3)CC2)cc1` [GSK1379788]: the “%Inh” value is given as 0%.

Take `Cl.Cl.NCC(C(=O)Nc1cc(Br)c(-c2ccnc3[nH]ccc23)s1)c1ccccc1` (stereo not shown) [GSK1269851]: the “%Inh” value stood at 3%.

As for `COC(=O)Nc1nc2ccc(Oc3ccc(NC(=O)Nc4cc(C(F)(F)F)ccc4F)cc3)cc2n1C.Cl` [GW692089], the “%Inh” value is given as 0%.

As for `Nc1ncc(-c2cccnc2)c2scc(-c3ccc4c(c3)CCN4C(=O)Cc3ccccc3)c12` [GSK683281], the “%Inh” value came to 0%.

As for `Cc1ccc(C(=O)Nc2ccc(Nc3ccnc4cc(-c5nccs5)ccc34)cc2O)cc1.Cl` [GW494702], the “%Inh” value is 0%.

Consider `Cn1cc(-c2[nH]c3cc(NC(=O)[C@H](N)C4CCCCC4)cc4c3c2C=NNC4=O)cn1`, for which the “%Inh” value is recorded as 5%.

As for `CCc1ccc(-c2ccc3c(c2)-c2c(cnn2C)S(=O)(=O)N3C)cc1`, the “%Inh” value worked out at 13%.

Regarding `Nc1ncc(-c2ccc3nccc(-c4ccncc4)c3c2)cc1S(=O)(=O)N1CCOCC1` [GSK1627798], the “%Inh” value was 0%.

For `O=C(Nc1n[nH]c2nc(-c3ccc(O)cc3)ccc12)C1CC1` [SB-710363], the “%Inh” value stood at 0%.

As to `O=C(O)C(F)(F)F.O=C(O)C(F)(F)F.O=c1[nH]ccc2nc(N[C@@H]3CCCNC3)nc(Nc3ccc(S(=O)(=O)N4CCOCC4)cc3)c12` [GSK2177277], the “%Inh” value is listed as 90.2%.

As to `COc1cccc(NC(=O)NC2CCN(c3ccnc(Nc4cc(OC)c(OC)c(OC)c4)n3)C2)c1` (stereo not shown) [GSK1379763], the “%Inh” value was found to be 0%.

In the case of `CCS(=O)(=O)c1ccc(OC)c(Nc2nccc(-c3c(-c4cccc(NC(=O)c5c(F)cccc5F)c4)nn4ncccc34)n2)c1` [GSK326180], the “%Inh” value was found to be 0%.

For `COC(=O)Nc1nc2cc(Oc3ccc(NC(=O)Nc4cc(C(F)(F)F)ccc4F)cn3)ccc2[nH]1.Cl.Cl` [GW681170], the “%Inh” value turned out to be 17%.

For `COc1cc(Nc2nccc(N3CCC(NC(=O)Nc4cccc(C(C)=O)c4)C3)n2)cc(OC)c1OC` (stereo not shown) [GSK1379753], the “%Inh” value was determined as 0%.

In the case of `COc1cc(Nc2nccc(-c3c(-c4cccc(NC(=O)c5c(F)cccc5F)c4)nn4ccccc34)n2)cc(OC)c1OC` [GSK323521], the “%Inh” value amounted to 9%.

For the molecule `Cl.Cl.NCC(NC(=O)c1cc(-c2ccccc2)c(-c2ccnc3[nH]ccc23)s1)c1ccccc1` (stereo not shown) [GSK1321561], the “%Inh” value is on record as 0%.

With `Cl.c1ccc(-c2ccc3c(Nc4ccc5[nH]ncc5c4)ccnc3c2)nc1` [GW440137], the “%Inh” value is reported as 0%.

As to `CCn1c(-c2nonc2N)nc2c(C#CC(C)(C)O)ncc(OCCCCN)c21.O=C(O)C(F)(F)F.O=C(O)C(F)(F)F` [GSK507274], the “%Inh” value worked out at 6%.

Regarding `CN1CCN(CCCNc2nccc(-c3c(-c4ccc(F)cc4)nn4cc(C(F)(F)F)ccc34)n2)CC1` [GW621581], the “%Inh” value amounted to 0%.

Regarding `Cl.Cl.NCC(NCc1ccc(-c2ccnc3[nH]ccc23)s1)c1ccccc1` (stereo not shown) [GSK1321565], the “%Inh” value came to 14%.

With `COc1cc(Nc2ncc3c(C)nc(-c4cc5ccccc5[nH]4)n3n2)cc(OC)c1OC` [GW869516], the “%Inh” value is reported as 0%.

On to `Nc1ncnc2c1nc(-c1ccccc1)n2-c1ccccc1` [SKF-97293], for which the “%Inh” value turned out to be 0%.

As to `O=C(Nc1cccc(-c2nn3ccccc3c2-c2ccnc(Nc3cccc(C(F)(F)F)c3)n2)c1)c1c(F)cccc1F` [GSK292658], the “%Inh” value came to 14%.

On to `CCCCc1nn2ncccc2c1-c1ccnc(Nc2ccc(N3CCN(C)CC3)cc2)n1` [GW684941], for which the “%Inh” value is listed as 0%.

As for `Fc1ccc(-c2ncn(C3CCNCC3)c2-c2ccnc(Oc3ccc(-c4ccccc4)cc3)n2)cc1` [SB-245391], the “%Inh” value was found to be 0%.

`FC(F)(F)c1ccc(/C=C/c2cncnc2Nc2ccc3[nH]c(Cc4ccccc4)nc3c2)cc1` [GW709199]: the “%Inh” value is given as 0%.

Take `CC(=O)N1CCN(c2ccc(Nc3nccc(-c4sc(C(C)C)nc4-c4cccc(NS(=O)(=O)c5cccc(Cl)c5)c4)n3)cn2)CC1` [GSK1660437]: the “%Inh” value turned out to be 0%.

With `CC(=O)Nc1nc2cnc(Nc3cc(NC(=O)c4cccc(C5(C#N)CC5)c4Cl)ccc3C)nc2s1`, the “%Inh” value was 10%.

`NCCCC(NC(=O)c1cc(Br)c(-c2ccnc3[nH]ccc23)s1)c1ccccc1.O=C(O)C(F)(F)F.O=C(O)C(F)(F)F` (stereo not shown) [GSK1287544]: the “%Inh” value was 0%.

Consider `CN(C)Cc1ccc(-c2ccc3c(Nc4ccc(Oc5ccccn5)cc4)ccnc3c2)o1` [GW567148], for which the “%Inh” value worked out at 0%.

Take `Cn1cc(-c2ccc3c(c2)CCN3C(=O)Cc2cccc(Cl)c2)c2c(N)ncnc21` [GSK2606590]: the “%Inh” value is 0%.

In the case of `O=c1[nH]cc(-c2ccc(N3CCOCC3)cc2)c2sc(-c3cn[nH]c3)cc12` [GSK2276055], the “%Inh” value was 22%.

On to `CN1CCN(Cc2cccc(-c3ccc4c(Nc5ccc(Oc6ccccc6)cc5)ccnc4c3)c2)CC1` [GW578342], for which the “%Inh” value is listed as 7%.

Regarding `COc1cccc(-c2ccc3c(NC(=O)C4CC4)n[nH]c3n2)c1` [SB-710903], the “%Inh” value is 1%.
